According to PubChem BioAssay (NCATS):
Records with an inconclusive call do not appear. Active and inactive are the calls of the source. The call rests on the fitted dose curve.

target: Vitamin D3 receptor (Homo sapiens) (UniProt P11473); assay: qHTS assay for small molecule antagonists of vitamin D receptor signaling (AID 588541); conditions: HEK293T VDR-UAS-bla, beta-lactamase ratio, antagonist mode; series mostly up to 76.7 µM; activity change, negative = inhibition: at the top concentration;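 further: receptor activated by calcitriol during compound treatment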
Excerpt: NIH Chemical Genomics Center [NCGC]
U.S. Environmental Protection Agency [EPA]
National Institutes of Environmental Health Sciences [NIEHS]
National Toxicology Program [NTP]
The Vitamin D receptor (VDR) is a member of nuclear hormone receptor superfamily and it plays a critical role in calcium homeostasis and bone metabolism. It plays a role in inducing cell differentiation, inhibiting cell growth and in thrombogenicity. So, VDR that mediates these effects represents a pharmacological target in prevention and treatment of hyperproliferative malignancies, such as cancer and psoriasis, cardiovascular, immunological, inflammatory and renal diseases etc.
NCGC Assay Protocol Summary
Using a beta-lactamase reporter-gene under control of Vitamin D receptor (VDR) response element, a cell-based assay [GeneBLAzer (VDR -UAS-bla assay developed by Invitrogen] was used to measure VDR ligands signaling. GeneBLAzer VDR -UAS-bla HEK293T cells were used with assay medium containing 2% charcoal-stripped FBS. The assay was performed in clear bottom black Greiner 1536-well plates. Library compounds were measured for their ability to inhibit the reporter gene activity. Compounds were screened in a titration series in 1536-well format. The fluorescence intensity (405 nm excitation, 460/530 nm emission) was measured using an EnVision plate reader. Data was normalized relative to 1-alpha,25-Dihydroxy vitaminD3 control (50 nM, 100%) and DMSO only wells (basal, 0%). Concentration-response titration points for each compound were fitted to the Hill equation yielding concentrations of half-maximal inhibition (IC50) and maximal response (efficacy) values.
qHTS protocol for VDR beta-lactamase assay in antagonist mode
[Step] [Parameter] [Value] [Description]
1. Reagent; 5 uL; 2000 cells/well
2. Incubation; 37 C for 5 hrs
4. Controls (DMSO); 23 nL,
5. Agonist (Stimulator); 1uL; 1-alpha,25-Dihydroxy vitaminD3 at 50 nM and 3 nM final concentrations
6. Incubation; 37 C for 16 hrs
7. Detection reagent; 1 uL of CCF4-dye
8. Incubation; RT for 2 hrs
9. Detection; Fluorescence; Envision plate reader
On the % scale 0 is the no-effect control and ±100 the full control effect.

Chain of Vitamin D3 receptor (Homo sapiens) (P11473 whole entry, looked up): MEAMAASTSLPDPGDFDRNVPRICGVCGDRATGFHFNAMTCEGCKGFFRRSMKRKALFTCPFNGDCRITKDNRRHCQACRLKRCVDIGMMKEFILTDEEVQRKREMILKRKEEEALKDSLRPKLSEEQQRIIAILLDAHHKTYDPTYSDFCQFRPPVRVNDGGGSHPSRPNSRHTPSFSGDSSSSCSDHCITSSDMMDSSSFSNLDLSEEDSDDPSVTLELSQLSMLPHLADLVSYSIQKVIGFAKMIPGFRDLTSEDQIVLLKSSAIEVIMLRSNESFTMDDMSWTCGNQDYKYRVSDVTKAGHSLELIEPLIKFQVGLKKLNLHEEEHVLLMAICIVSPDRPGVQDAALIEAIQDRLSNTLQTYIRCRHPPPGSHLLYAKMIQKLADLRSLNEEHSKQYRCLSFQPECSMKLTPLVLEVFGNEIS

Row | Compound | activity change, negative = inhibition | outcome
1 | O=P(OCCCl)(OCCCl)OCCCl | 8.39% (inactive) | –
2 | CC(C)OC(=O)Cc1ccccc1 | 3.21% (inactive) | –
3 | Nc1cc(Cl)cc(C(=O)O)c1Cl | – | inactive
4 | c1ccc(Nc2ccc(Nc3ccccc3)cc2)cc1 | -10.5% (inactive) | –
5 | CC(C)(C)C(O)(CCc1ccc(Cl)cc1)Cn1cncn1 (stereo not given) | – | inactive
6 | COc1ccc(C=O)cc1 | 3.15% (inactive) | –
7 | CCCCOCC1CO1 (stereo not given) | 2.57% (inactive) | –
8 | ClC(Cl)(Cl)C(Cl)(Cl)Cl | 3.93% (inactive) | –
9 | O=[N+]([O-])/C=C/c1ccccc1 | 2.97% (inactive) | –
10 | CCN(N=O)C(N)=O | 0.682% (inactive) | –
11 | Clc1cc(Cl)c(Cl)c(Cl)c1 | 1.49% (inactive) | –
12 | FC(Cl)(Cl)Cl | -3.34% (inactive) | –
13 | Oc1cc(Cl)c(Cl)c(Cl)c1 | -2% (inactive) | –
14 | COC(C)(C)C | 3.66% (inactive) | –
15 | COc1c(C(C)(C)C)cc([N+](=O)[O-])c(C)c1[N+](=O)[O-] | 3.08% (inactive) | –
16 | Cc1cc(-c2ccc(N)c(C)c2)ccc1N | – | inactive
17 | CC(C#N)CCC#N (stereo not given) | 1.84% (inactive) | –
18 | Cc1cccc(N)c1C | 4.93% (inactive) | –
19 | COC(=O)Nc1nc2ccccc2[nH]1 | -19.3% (inactive) | –
20 | Cc1ccc(N)cc1N | – | inactive

Row | Compound | activity change, negative = inhibition | outcome
21 | O=C(Cc1ccccc1)OCc1ccccc1 | 3.28% (inactive) | –
22 | C=CC(=O)OCC(CC)CCCC (stereo not given) | – | inactive
23 | Clc1cccc(Cl)c1 | 2.34% (inactive) | –
24 | C=CC=O | 0.966% (inactive) | –
25 | Clc1cccc(Cl)c1Cl | – | inactive
26 | COP(=S)(OC)SCn1nnc2ccccc2c1=O | -14.8% (inactive) | –
27 | Clc1cccc2ccccc12 | 1.09% (inactive) | –
28 | CCCCCc1cc(O)cc(O)c1 | -9.67% (inactive) | –
29 | ClC(Cl)Br | -7.84% (inactive) | –
30 | O=C(O)CBr | -2.18% (inactive) | –
31 | CC1CC(=O)O1 (stereo not given) | 3.92% (inactive) | –
32 | CC(C)(C)c1ccccc1O | – | inactive
33 | O=C(O)c1cc(Cl)ccc1Cl | 4.58% (inactive) | –
34 | [O-][Cl+2]([O-])O | 3.67% (inactive) | –
35 | Cl/C=C/CCl | -0.902% (inactive) | –
36 | CC(C)(Cl)[N+](=O)[O-] | -2.79% (inactive) | –
37 | C=CC#N | -7.23% (inactive) | –
38 | N#CC(O)c1ccccc1 (stereo not given) | -1.54% (inactive) | –
39 | ClCC(Cl)Cl | 3.4% (inactive) | –
40 | Cc1ccc(N=C=O)cc1N=C=O | – | inactive
